Experimental data taken from the supplement of paper PMC10849652.
Targets with a hit are over-represented here; the source holds about 8,800 in all. About 0.5% of all pairs of compound and target were hits. Values without a mark were called inactive.

Experiments:
Experiment in all cases: log2 fold change, soluble protein after heating vs DMSO (PISA); higher = thermal stabilisation; K562 lysate, 10 uM; active = over 0.2 and 3.5 SD of the protein, either way, in both replicates (recomputed)
vemurafenib = compound: CCCS(=O)(=O)Nc1ccc(F)c(C(=O)c2c[nH]c3ncc(-c4ccc(Cl)cc4)cc23)c1F [vemurafenib]
Procedure, shortened: (§1)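 Soluble protein was defined as the supernatant remaining after 21,000xg for 90 min, following pooling of heated aliquots and adjustment to 0.5% NP-40 at 4°C. Before that, crude K562 extract at 1 mg/mL protein in PBS pH 7.4 with 1 mM MgCl2 was treated with 10 μM compound for 30 min and heated for 3 min across 48°C-58°C. Quantification used TMTpro 16plex LC-MS/MS with channel sums equalised, and values are log-two fold changes in thermal stability relative to solvent controls from duplicates.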

[1] = compound: CCCS(=O)(=O)Nc1ccc(F)c(C(=O)c2c[nH]c3ncc(Cl)cc23)c1F
Procedure, shortened: as §1

barasertib = compound: CCN(CCCOc1ccc2c(Nc3cc(CC(=O)Nc4cccc(F)c4)[nH]n3)ncnc2c1)CCOP(=O)(O)O [barasertib]
Procedure, shortened: as §1

[2] = compound: CC[C@@H]1C(=O)N(C)c2cnc(Nc3ccc(C(=O)NC4CCN(C)CC4)cc3OC)nc2N1C1CCCC1
Procedure, shortened: as §1

volasertib = compound: CC[C@@H]1C(=O)N(C)c2cnc(Nc3ccc(C(=O)N[C@H]4CC[C@H](N5CCN(CC6CC6)CC5)CC4)cc3OC)nc2N1C(C)C [volasertib]
Procedure, shortened: as §1

[3] = compound: CCn1c(C(=O)N(C2CC2)C2CC2)cc2c3c(ncn3C)c(Nc3cc(C)n(C)n3)nc21
Procedure, shortened: as §1

[4] = compound: CCn1cc(-c2ccnc3[nH]c(-c4cccc(CN(C)C)c4)cc23)c(-c2ccc(NC(=O)N(C)C)cc2)n1
Procedure, shortened: as §1

[5] = compound: CN1CCC(CNc2ccc3ncc(-c4cccc(OC(F)(F)F)c4)n3n2)CC1
Procedure, shortened: as §1

saracatinib = compound: CN1CCN(CCOc2cc(OC3CCOCC3)c3c(Nc4c(Cl)ccc5c4OCO5)ncnc3c2)CC1 [saracatinib]
Procedure, shortened: as §1

sotrastaurin = compound: CN1CCN(c2nc(C3=C(c4c[nH]c5ccccc45)C(=O)NC3=O)c3ccccc3n2)CC1 [sotrastaurin]
Procedure, shortened: as §1

alvocidib = compound: CN1CC[C@H](c2c(O)cc(O)c3c(=O)cc(-c4ccccc4Cl)oc23)[C@H](O)C1 [alvocidib]
Procedure, shortened: as §1

Tubastatin A = compound: CN1CCc2c(c3ccccc3n2Cc2ccc(C(=O)NO)cc2)C1 [Tubastatin A]
Procedure, shortened: as §1

[6] = compound: CNC(=O)C1=CC=CC=C1NC2=NC(=NC=C2Cl)NC3=C(C=C(C=C3)N4CCOCC4)OC
Procedure, shortened: as §1

defactinib = compound: CNC(=O)c1ccc(Nc2ncc(C(F)(F)F)c(NCc3nccnc3N(C)S(C)(=O)=O)n2)cc1 [defactinib]
Procedure, shortened: as §1

[7] = compound: CNc1nc(-c2ccc3c(N)n[nH]c3c2)cc(N2C[C@@H](C(=O)NC3CCCCC3)CC[C@H]2C)n1
Procedure, shortened: as §1

encorafenib = compound: COC(=O)N[C@@H](C)CNc1nccc(-c2cn(C(C)C)nc2-c2cc(Cl)cc(NS(C)(=O)=O)c2F)n1 [encorafenib]
Procedure, shortened: as §1

[8] = compound: COC(=O)[C@H](CCSC)NC(=O)C1=C(C=C(C=C1)NC[C@H](CS)N)C2=CC=CC=C2
Procedure, shortened: as §1

alisertib = compound: COc1cc(Nc2ncc3c(n2)-c2ccc(Cl)cc2C(c2c(F)cccc2OC)=NC3)ccc1C(=O)O [alisertib]
Procedure, shortened: as §1

[9] = compound: COc1cc2nc(-c3cc(F)ccc3O)nc(N[C@@H]3CNC[C@H]3C(C)(C)O)c2cc1OC
Procedure, shortened: as §1

gefitinib = compound: COc1cc2ncnc(Nc3ccc(F)c(Cl)c3)c2cc1OCCCN1CCOCC1 [gefitinib]
Procedure, shortened: as §1

UniProt Q8IZV5, sequence (Q8IZV5 whole entry, looked up): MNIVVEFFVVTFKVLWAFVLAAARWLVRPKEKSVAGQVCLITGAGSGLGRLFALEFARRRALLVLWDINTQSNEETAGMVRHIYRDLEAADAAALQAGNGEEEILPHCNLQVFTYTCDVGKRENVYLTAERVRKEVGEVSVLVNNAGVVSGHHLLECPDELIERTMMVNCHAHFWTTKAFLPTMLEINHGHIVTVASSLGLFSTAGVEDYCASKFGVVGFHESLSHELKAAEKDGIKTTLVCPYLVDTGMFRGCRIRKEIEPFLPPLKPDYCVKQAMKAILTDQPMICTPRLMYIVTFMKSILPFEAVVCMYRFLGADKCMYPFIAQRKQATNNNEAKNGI
UniProt Q7L523, sequence (Q7L523 whole entry, looked up): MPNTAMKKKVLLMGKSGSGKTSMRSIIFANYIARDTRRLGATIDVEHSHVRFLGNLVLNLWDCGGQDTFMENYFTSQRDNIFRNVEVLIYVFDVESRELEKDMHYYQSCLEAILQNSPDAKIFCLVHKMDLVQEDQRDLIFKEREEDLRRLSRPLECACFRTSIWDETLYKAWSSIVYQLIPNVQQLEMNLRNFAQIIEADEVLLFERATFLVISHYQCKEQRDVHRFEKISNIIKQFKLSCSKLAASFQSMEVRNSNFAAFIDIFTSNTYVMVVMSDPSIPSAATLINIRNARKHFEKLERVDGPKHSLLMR
UniProt P53611, sequence (P53611 whole entry, looked up): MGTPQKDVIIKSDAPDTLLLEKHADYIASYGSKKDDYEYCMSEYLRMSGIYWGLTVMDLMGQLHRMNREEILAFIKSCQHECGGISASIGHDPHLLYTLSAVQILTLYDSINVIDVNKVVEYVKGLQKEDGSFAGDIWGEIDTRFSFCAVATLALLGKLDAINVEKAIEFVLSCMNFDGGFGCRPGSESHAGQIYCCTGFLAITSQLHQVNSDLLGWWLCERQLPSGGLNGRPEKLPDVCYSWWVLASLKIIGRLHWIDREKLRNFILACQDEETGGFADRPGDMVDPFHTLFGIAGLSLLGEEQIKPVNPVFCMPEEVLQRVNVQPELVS
UniProt P35250, sequence (P35250 whole entry, looked up): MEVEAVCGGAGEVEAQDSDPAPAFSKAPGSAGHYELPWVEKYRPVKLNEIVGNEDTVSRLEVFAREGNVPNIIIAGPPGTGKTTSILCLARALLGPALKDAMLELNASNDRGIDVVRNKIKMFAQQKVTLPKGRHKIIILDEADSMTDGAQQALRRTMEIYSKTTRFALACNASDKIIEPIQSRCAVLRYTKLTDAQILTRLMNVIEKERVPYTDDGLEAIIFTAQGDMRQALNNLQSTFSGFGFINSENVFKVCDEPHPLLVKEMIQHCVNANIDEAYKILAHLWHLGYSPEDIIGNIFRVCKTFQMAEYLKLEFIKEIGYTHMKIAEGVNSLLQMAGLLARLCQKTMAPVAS
UniProt Q8IYW5, sequence (Q8IYW5 whole entry, looked up): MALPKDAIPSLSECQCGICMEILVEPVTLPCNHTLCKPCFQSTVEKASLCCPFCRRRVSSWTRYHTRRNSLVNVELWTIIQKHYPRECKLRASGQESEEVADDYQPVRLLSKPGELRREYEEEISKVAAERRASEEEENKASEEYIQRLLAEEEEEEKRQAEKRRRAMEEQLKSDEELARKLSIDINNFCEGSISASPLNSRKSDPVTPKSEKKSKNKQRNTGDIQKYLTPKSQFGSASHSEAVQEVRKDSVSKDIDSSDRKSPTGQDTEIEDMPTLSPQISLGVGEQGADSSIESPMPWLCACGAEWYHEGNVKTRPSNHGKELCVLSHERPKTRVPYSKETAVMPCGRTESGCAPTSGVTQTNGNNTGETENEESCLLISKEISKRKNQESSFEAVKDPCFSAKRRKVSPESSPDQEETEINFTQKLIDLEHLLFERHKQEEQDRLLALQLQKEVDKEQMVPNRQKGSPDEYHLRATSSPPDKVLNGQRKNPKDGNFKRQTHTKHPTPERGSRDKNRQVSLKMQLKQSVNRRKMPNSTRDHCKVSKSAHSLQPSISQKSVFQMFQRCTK
UniProt P04049, sequence (P04049 whole entry, looked up): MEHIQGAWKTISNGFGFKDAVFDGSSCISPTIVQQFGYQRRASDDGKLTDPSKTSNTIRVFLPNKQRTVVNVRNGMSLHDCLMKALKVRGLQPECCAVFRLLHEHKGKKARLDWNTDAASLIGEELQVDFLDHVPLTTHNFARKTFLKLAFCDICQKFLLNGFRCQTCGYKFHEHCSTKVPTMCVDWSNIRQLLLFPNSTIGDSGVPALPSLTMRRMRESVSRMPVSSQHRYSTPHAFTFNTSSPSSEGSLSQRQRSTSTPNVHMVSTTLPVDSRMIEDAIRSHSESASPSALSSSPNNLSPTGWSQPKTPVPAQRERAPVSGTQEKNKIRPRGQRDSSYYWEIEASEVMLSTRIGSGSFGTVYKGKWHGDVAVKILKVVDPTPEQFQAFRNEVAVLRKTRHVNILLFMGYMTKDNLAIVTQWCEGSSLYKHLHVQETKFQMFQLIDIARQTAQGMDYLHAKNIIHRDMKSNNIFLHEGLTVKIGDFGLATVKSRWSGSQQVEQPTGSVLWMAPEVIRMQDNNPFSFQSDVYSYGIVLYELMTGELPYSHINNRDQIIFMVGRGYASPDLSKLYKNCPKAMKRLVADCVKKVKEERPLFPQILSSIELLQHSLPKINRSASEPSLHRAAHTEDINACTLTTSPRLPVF
UniProt P40937, sequence (P40937 whole entry, looked up): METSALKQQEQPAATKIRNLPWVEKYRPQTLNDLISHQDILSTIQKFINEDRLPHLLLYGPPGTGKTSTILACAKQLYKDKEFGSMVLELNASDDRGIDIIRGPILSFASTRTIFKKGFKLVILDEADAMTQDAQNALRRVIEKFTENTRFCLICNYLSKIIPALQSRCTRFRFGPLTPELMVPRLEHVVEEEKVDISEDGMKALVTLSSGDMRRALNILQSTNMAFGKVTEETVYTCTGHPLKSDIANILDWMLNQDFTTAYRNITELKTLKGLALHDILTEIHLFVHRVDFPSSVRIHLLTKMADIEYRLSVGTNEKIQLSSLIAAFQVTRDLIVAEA
UniProt O94762, sequence (O94762 whole entry, looked up): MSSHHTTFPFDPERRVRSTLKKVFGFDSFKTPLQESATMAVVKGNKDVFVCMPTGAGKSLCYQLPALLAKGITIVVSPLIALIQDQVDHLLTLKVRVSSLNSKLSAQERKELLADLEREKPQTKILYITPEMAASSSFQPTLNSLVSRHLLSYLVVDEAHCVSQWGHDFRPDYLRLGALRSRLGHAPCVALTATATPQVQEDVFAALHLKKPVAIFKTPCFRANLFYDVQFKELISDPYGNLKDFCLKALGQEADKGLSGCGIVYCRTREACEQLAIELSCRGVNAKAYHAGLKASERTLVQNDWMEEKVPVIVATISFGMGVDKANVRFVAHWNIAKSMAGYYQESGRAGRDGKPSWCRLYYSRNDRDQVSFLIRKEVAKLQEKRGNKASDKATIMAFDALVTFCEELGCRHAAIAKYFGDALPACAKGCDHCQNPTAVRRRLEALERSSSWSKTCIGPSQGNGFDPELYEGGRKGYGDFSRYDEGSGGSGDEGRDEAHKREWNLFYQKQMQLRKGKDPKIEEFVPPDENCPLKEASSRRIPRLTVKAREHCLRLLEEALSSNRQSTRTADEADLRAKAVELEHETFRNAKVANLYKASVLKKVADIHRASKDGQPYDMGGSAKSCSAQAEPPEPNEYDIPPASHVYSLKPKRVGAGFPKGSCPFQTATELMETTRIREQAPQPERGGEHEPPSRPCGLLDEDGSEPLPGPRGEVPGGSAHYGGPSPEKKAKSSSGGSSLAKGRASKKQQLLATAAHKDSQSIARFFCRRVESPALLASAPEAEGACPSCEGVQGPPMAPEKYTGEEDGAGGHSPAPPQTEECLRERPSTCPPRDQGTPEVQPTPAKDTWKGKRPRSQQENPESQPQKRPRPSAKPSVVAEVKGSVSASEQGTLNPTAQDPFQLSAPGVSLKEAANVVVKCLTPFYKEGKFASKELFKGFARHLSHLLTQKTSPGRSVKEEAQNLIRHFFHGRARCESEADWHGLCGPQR
UniProt Q9H0R6, sequence (Q9H0R6 whole entry, looked up): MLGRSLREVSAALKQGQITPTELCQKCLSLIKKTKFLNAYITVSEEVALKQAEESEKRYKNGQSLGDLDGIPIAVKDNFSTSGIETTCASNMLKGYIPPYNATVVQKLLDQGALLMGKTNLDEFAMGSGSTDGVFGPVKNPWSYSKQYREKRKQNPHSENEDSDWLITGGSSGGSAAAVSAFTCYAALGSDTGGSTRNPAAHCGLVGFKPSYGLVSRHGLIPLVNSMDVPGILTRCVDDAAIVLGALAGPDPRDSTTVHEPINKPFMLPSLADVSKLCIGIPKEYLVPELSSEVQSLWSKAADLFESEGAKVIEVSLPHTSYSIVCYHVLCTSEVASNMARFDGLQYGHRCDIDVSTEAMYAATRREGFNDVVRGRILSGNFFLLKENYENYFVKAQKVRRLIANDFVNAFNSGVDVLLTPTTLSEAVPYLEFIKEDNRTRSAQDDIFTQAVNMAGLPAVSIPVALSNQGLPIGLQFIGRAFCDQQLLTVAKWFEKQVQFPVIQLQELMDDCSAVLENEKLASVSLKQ
UniProt Q99643, sequence (Q99643 whole entry, looked up): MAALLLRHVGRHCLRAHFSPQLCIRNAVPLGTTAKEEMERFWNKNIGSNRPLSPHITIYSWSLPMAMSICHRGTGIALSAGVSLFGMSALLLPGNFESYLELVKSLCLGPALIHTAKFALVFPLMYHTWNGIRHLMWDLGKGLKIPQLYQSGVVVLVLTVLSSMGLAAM
UniProt Q9NR31, sequence (Q9NR31 whole entry, looked up): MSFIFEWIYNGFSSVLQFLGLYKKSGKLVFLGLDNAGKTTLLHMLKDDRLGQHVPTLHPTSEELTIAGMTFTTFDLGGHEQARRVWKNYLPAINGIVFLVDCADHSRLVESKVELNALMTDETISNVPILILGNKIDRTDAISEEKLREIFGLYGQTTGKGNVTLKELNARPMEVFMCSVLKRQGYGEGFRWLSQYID

Target | log2 fold change (vemurafenib) | log2 fold change [1] | log2 fold change (barasertib) | log2 fold change [2] | log2 fold change (volasertib) | log2 fold change [3] | log2 fold change [4] | log2 fold change [5] | log2 fold change (saracatinib) | log2 fold change (sotrastaurin) | log2 fold change (alvocidib) | log2 fold change (Tubastatin A) | log2 fold change [6] | log2 fold change (defactinib) | log2 fold change [7] | log2 fold change (encorafenib) | log2 fold change [8] | log2 fold change (alisertib) | log2 fold change [9] | log2 fold change (gefitinib)
RABGGTB (UniProt P53611) | -0.022 | 0.058 | 0.096 | -0.034 | 0.008 | -0.031 | 0.151 | -0.033 | -0.017 | 0.037 | -0.015 | -0.043 | -0.025 | 0.031 | -0.021 | 0.044 | 0.065 | 0.005 | 0.002 | -0.002
RFC5 (UniProt P40937) | 0.034 | -0.003 | -0.017 | -0.039 | -0.079 | 0.022 | 0.137 | 0.005 | 0.008 | 0.043 | 0.004 | -0.203 | 0.003 | 0.008 | -0.004 | 0.051 | 0.148 | -0.006 | -0.003 | 0
RAF1 isoform 2 (UniProt P04049) | 0.739 (active) | -0.142 | 0.068 | -0.159 | -0.083 | -0.029 | -0.028 | -0.037 | -0.014 | -0.041 | 0.048 | -0.022 | 0.019 | -0.097 | -0.001 | 1.06 (active) | 0.048 | -0.007 | 0.052 | 0.022
QRSL1 (UniProt Q9H0R6) | 0.134 | 0.012 | 0.044 | -0.004 | -0.057 | 0.008 | -0.178 | -0.138 | -0.056 | 0.071 | -0.028 | -0.021 | -0.012 | -0.068 | -0.051 | -0.015 | -0.005 | 0.014 | 0.014 | -0.045
SAR1A (UniProt Q9NR31) | 0.109 | 0 | 0.07 | 0.03 | -0.05 | 0.021 | -0.009 | -0.108 | 0.025 | 0.084 | -0.034 | 0.153 | 0.03 | 0.086 | 0.086 | 0.152 | 0.084 | 0.134 | 0.161 | 0.156
SDHC (UniProt Q99643) | -0.035 | -0.022 | 0.031 | -0.089 | 0.044 | 0.04 | -0.307 (active) | 0.156 | 0.063 | 0.062 | -0.114 | -0.056 | 0.047 | 0.146 | 0.097 | 0.034 | 0.055 | 0.018 | -0.007 | 0.011
RPS4X (UniProt P62701) | 0.001 | -0.014 | -0.033 | 0.001 | -0.007 | -0.025 | 0.242 (active) | -0.059 | -0.016 | -0.009 | 0.039 | 0.032 | -0.03 | -0.027 | 0.029 | -0.036 | 0.063 | 0.004 | 0.002 | -0.028
SAR1B (UniProt Q9Y6B6) | 0.034 | 0 | 0.165 | 0.04 | -0.042 | 0.017 | -0.017 | -0.09 | 0.041 | 0.047 | 0.032 | 0.176 | 0.199 | 0.05 | 0.147 | 0.203 | 0.052 | 0.128 | 0.145 | 0.015
RNF168 (UniProt Q8IYW5) | 0.152 | 0.134 | 0.235 | 0.128 | -0.062 | 0.138 | 0.015 | 0.035 | -0.007 | -0.06 | 0.037 | -0.03 | 0.068 | -0.026 | -0.03 | -0.046 | -0.102 | -0.078 | -0.043 | 0.079
RRAGA (UniProt Q7L523) | 0.111 | 0.092 | -0.004 | 0.014 | 0.042 | 0.139 | -0.011 | 0.051 | 0.081 | -0.014 | -0.122 | -0.687 (active) | -0.053 | -0.044 | -0.045 | -0.032 | -0.022 | -0.161 | 0.017 | 0.04
RBM22 (UniProt Q9NW64) | -0.014 | -0.007 | 0.022 | 0.078 | -0.004 | -0.004 | 0.058 | 0.025 | 0.01 | -0.08 | 0.022 | 0.019 | 0.009 | 0.001 | 0.179 | 0.05 | -0.11 | 0.002 | 0.026 | 0.031
RDH10 (UniProt Q8IZV5) | 0.054 | 0.032 | 0.027 | -0.011 | 0.035 | -0.072 | -0.067 | 0.062 | -0.035 | -0.006 | -0.013 | 0.015 | 0.069 | 0.009 | -0.013 | -0.001 | 0.346 (active) | 0.037 | 0.007 | -0.004
RNF40 (UniProt O75150) | 0.001 | 0.008 | 0.043 | -0.005 | -0.047 | 0.002 | 0.011 | -0.033 | 0.033 | -0.012 | -0.003 | -0.102 | 0.023 | 0.022 | -0.006 | 0.015 | 0.079 | -0.002 | 0 | 0.013
RPS9 (UniProt P46781) | -0.037 | -0.01 | -0.003 | -0.074 | -0.005 | 0.03 | 0.302 (active) | -0.063 | 0 | -0.023 | 0.053 | 0.006 | -0.036 | -0.064 | 0.006 | -0.022 | 0.065 | 0.004 | -0.003 | -0.033
RFC2 (UniProt P35250) | -0.043 | 0.007 | 0.038 | -0.095 | -0.09 | 0.024 | -0.068 | 0.023 | -0.005 | 0.03 | -0.025 | -0.21 | -0.012 | 0.023 | -0.055 | 0.042 | 0.113 | 0.014 | 0.005 | 0.007
RECQL5 (UniProt O94762) | -0.028 | -0.045 | 0.02 | 0.069 | -0.187 | -0.01 | 0.131 | -0.222 | 0.018 | 0.003 | 0.057 | -0.053 | -0.071 | 0.068 | 0.074 | 0.225 | 0.016 | -0.003 | 0.09 | 0.03
